{
  "source": "PubChem BioAssay AID2401",
  "about": "(Southern Research Specialized Biocontainment Screening …, 2010)",
  "note": "Among all 2,200 compounds or so, about 530 (24%) were called active.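 Rule for the calls: active = inhibition above a set limit at one or more concentrations of the dose series; inactive = inhibition under that limit at every dose.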 A selection follows. Entries with a potency or affinity are not part of this list.",
  "data": [
    {"test": "S. Typhimurium nonspecific reporter signal inhibition – Salmonella Typhimurium, GFP fluorescence, counter-screen for PhoP regulon inhibitor project, dose response (AID 2401);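 note: S. typhimurium with Mg-insensitive nmpC-GFP reporter grown at 10 µM Mg2+; drop in reporter fluorescence reflects general culture growth inhibition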", "conditions": "4 h; series mostly up to 150 µM", "values": [
      {"smiles": "Cn1cccc1C1NC(=O)c2c(sc3c2CCC(C(C)(C)C)C3)N1", "note": "(stereo not given)", "outcome": "inactive"},
      {"smiles": "Cc1nn(-c2ccccc2)c(C)c1C(=O)OC/C(O)=C(\\C#N)c1nc2ccccc2[nH]1", "outcome": "inactive"},
      {"smiles": "Cc1cc(C2=NNC(=NC3CC3)SC2)c(C)n1Cc1ccco1", "outcome": "inactive"},
      {"smiles": "Cc1ccc(-c2nnc(SCC(=O)N3CCCc4ccccc43)n2N)cc1", "outcome": "inactive"},
      {"smiles": "COC(=O)c1sc2nc(CSc3nc4ccc(C)cc4[nH]3)[nH]c(=O)c2c1C", "outcome": "inactive"},
      {"smiles": "CCOC(=O)C1=C(c2ccccc2)N=C2SCC(=O)N2C1c1ccc(O)c(OC)c1", "note": "(stereo not given)", "outcome": "inactive"},
      {"smiles": "CCOC(=O)c1cc2ccc(OC)c(OC)c2c(=O)s1", "outcome": "inactive"},
      {"smiles": "C/C(=C\\c1ccco1)C1Nc2cccc3cccc(c23)N1", "outcome": "inactive"},
      {"smiles": "COc1ccc(OC)c(NC(=O)c2cc3c(Cl)nc4ccccc4c3s2)c1", "outcome": "inactive"},
      {"smiles": "CCOC(=O)N1CCN(C(=O)c2ccc(NC(=O)c3ccc(C)cc3)cc2)CC1", "outcome": "inactive"},
      {"smiles": "C/C(=N\\Nc1nc2ccccc2[nH]1)c1ccc(Cl)s1", "outcome": "inactive"},
      {"smiles": "C/C(=N\\Nc1nc2ccccc2[nH]1)c1cccs1", "outcome": "inactive"},
      {"smiles": "COc1c(/C=N/Nc2nc(N3CCCCC3)nc(N3CCCCC3)n2)cccc1[N+](=O)[O-]", "outcome": "inactive"},
      {"smiles": "Cc1cc(/C=N\\NC(=O)c2cccs2)c(C)n1-c1ccc2ncccc2c1", "outcome": "inactive"},
      {"smiles": "Cc1nc2ccccn2c1C(=O)N/N=C/c1ccccc1[N+](=O)[O-]", "outcome": "inactive"},
      {"smiles": "COC(=O)c1cn(C(=O)c2cccs2)c2ccccc12", "outcome": "inactive"},
      {"smiles": "C=CCOc1ccc(CNc2nn[nH]n2)cc1", "outcome": "inactive"},
      {"smiles": "O=C(CCN1CCc2ccccc2C1)Nc1ccccc1F", "outcome": "inactive"},
      {"smiles": "Cc1cc(-c2csc(NC(=O)c3ccc(C#N)cc3)n2)c(C)n1Cc1ccco1", "outcome": "inactive"},
      {"smiles": "CCOC(=O)CSc1nc2c(sc(=S)n2-c2ccccc2)c(=O)n1-c1ccc(OC)cc1OC", "outcome": "inactive"},
      {"smiles": "O=c1[nH]c(SCc2nc3ccccc3c(=O)n2-c2ccccc2C(F)(F)F)nc2ccccc12", "outcome": "inactive"},
      {"smiles": "C/C(=N\\NC(=O)c1c(Cl)c(C)nn1C)c1cccc(NC(=O)COc2ccc(Cl)cc2)c1", "outcome": "inactive"},
      {"smiles": "COc1ccc(C2COC(=O)C2=N)c(NC(=O)c2ccc(Cl)cc2)c1", "note": "(stereo not given)", "outcome": "inactive"},
      {"smiles": "CCCCCCNCc1cccc(Br)c1", "outcome": "inactive"},
      {"smiles": "COc1ccc2c(c1)OC1=C(C(=O)CCC1)C2C1=C(O)CCCC1=O", "note": "(stereo not given)", "outcome": "inactive"},
      {"smiles": "Cc1cccc(C(=O)Nc2nnc(Cc3c[nH]c4ccccc34)s2)c1", "outcome": "inactive"},
      {"smiles": "Nc1ncncc1-c1ccc(Cl)cc1", "outcome": "inactive"},
      {"smiles": "O=C(Nc1nc2ccc(SC(F)F)cc2s1)c1ccc2c(c1)S(=O)(=O)c1ccccc1C2=O", "outcome": "inactive"},
      {"smiles": "COC(=O)C1=C(CSc2nc3ccccc3o2)NC(=O)NC1c1cc(C)ccc1C", "note": "(stereo not given)", "outcome": "inactive"},
      {"smiles": "Cc1cc(C)nc(N2CCCC(C(=O)Nc3ccc4nc(C)c(C)nc4c3)C2)n1", "note": "(stereo not given)", "outcome": "inactive"}
    ]}
  ]
}
